The nature of this assay: blockers of polyQ-driven CASP3 activation – cell-based (AID 1583). Conditions: polyglutamine-induced caspase-3 activation, cell assay; stronger effect = higher value;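 tested at 10 µM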.
By inhibition is commonly meant the relative decrease from the control value, in per cent. As to `CC(=O)Oc1ccccc1C(=O)O`, the inhibition was -10.2%.

Regarding `CC(C)NCC(O)c1ccc2ccccc2c1` (centres undefined), the inhibition was 0.74%.

As to `O=C(O)c1ccccc1OP(=O)(O)O`, the inhibition was determined as 6.6%.

`Oc1c(Cl)cc(Cl)c(Cl)c1Cc1c(O)c(Cl)cc(Cl)c1Cl`: the inhibition amounted to 5.38%.

For the compound `Nc1ccc(S(=O)(=O)Nc2ccnn2-c2ccccc2)cc1`, the inhibition was -0.92%.

With `CCCCCCCCNC(C)C(O)c1ccc(SC(C)C)cc1` (centres undefined), the inhibition was determined as 71.7%.

Regarding `O=C(OCc1ccccc1)c1ccccc1`, the inhibition stood at 4.26%.

As for `S=P(N1CC1)(N1CC1)N1CC1`, the inhibition is 8.19%.

`NS(=O)(=O)c1cc2c(cc1Cl)NC(C1CC3C=CC1C3)NS2(=O)=O` (centres undefined): the inhibition was determined as 13%.

For the compound `C=C1c2cccc(O)c2C(O)=C2C(=O)[C@]3(O)C(O)=C(C(N)=O)C(=O)[C@@H](N(C)C)[C@@H]3[C@@H](O)[C@H]12`, the inhibition was -86.7%.

On to `NS(=O)(=O)c1cc2c(cc1Cl)NC(CSCc1ccccc1)=NS2(=O)=O`, for which the inhibition is 25.2%.

For `O=C(O)P(=O)(O)O`, the inhibition is -16.3%.

For `CO[C@@]1(NC(=O)C(C(=O)O)c2ccc(O)cc2)C(=O)N2C(C(=O)O)=C(CSc3nnnn3C)CO[C@@H]21` (some centres undefined), the inhibition turned out to be 10.7%.

`Nc1ccc(C(=O)O)cc1`: the inhibition amounted to 2.66%.

As to `CCCCCCOc1ccccc1C(N)=O`, the inhibition was 0.61%.

As to `CCN(CC)CCOc1ccc(/C(=C(\Cl)c2ccccc2)c2ccccc2)cc1`, the inhibition was -2.8%.

On to `O=C1c2c(O)cccc2Cc2cccc(O)c21`, for which the inhibition turned out to be 18.6%.

On to `C=CCc1ccc(O)c(OC)c1`, for which the inhibition was -5.5%.

Consider `O=C(N[C@H](CO)[C@H](O)c1ccc([N+](=O)[O-])cc1)C(Cl)Cl`, for which the inhibition was -3.82%.

The values are drawn from PubChem BioAssay.
